Assay results reported in PubChem BioAssay (NCATS).
Results filed as inconclusive are left out. A call without a number means that no potency is given here. Values without a mark were called inactive. Calls of active or inactive are those of the source. Calls follow the shape of the dose curve; as a rule, active = well fitted curve in the direction sought with a large enough effect; inconclusive = small, poorly fitted or top-dose-only effect, or another doubt; inactive = no such curve, though single readings can be large; an effect the other way counts as inactive or inconclusive. *1 amine or outer side, *2 acyl side, *3 side chain or, on linkers, in order; H or OH if unused. Where a SMILES comes first, the peptide text is derived from it. Bridges are numbered along the chain shown (N, C = ends). [ ]: non-standard residue; d: D form. The star is where a group is joined. ξ: configuration not given here. ξhTyr(3S-OH,4S-OH,3'-OSO3H) = NC(C(=O)O)[C@H](O)[C@@H](O)c1ccc(O)c(OS(=O)(=O)O)c1; Orn(4R-OH,5R-OH) = O=C([C@H](C[C@@H](O)[C@@H](O)N[*:3])N[*:1])[*:2]; X2 = CCCCCOc1ccc(-c2cc(-c3ccc(C(=O)*)cc3)no2)cc1; X3 = C[C@H]1CN([*:1])C(C(=O)[*:2])[C@H]1O; ξGln(3R-OH) = NC(=O)C[C@@H](O)C(N)C(=O)O; ξPro(4R-OH) = O=C(O)C1C[C@@H](O)CN1; ξThr(3R) = C[C@@H](O)C(N)C(=O)O

Columns and labels:
[1] = Vero cells viability qHTS for Zika virus inhibitors (AID 1347167)
Summary of the method: (§1)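 qHTS titration; 24-48 h compound exposure, 37 degrees C/5% CO2; DMEM, 4% FBS; CellTiter Glo ATP luminescence.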

[2] = HepG2 cells viability qHTS for Zika virus inhibitors (AID 1347168)
Summary of the method: as §1

[3] = Tertiary RLuc qRT-PCR qHTS assay for Zika virus inhibitors (AID 1347169); also: nearly all actives have a fitted effect of over 55% in size; also: potency is read from the fitted curve at half-maximal effect
Summary of the method: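 Luminescence read-out: live-cell Renilla luciferase substrate applied to infected Vero cells, signal measured after 1-1.5 hrs. Cells had received compound before ZIKV-RLuc (Cambodian strain, MOI 1-2) infection and were incubated 48-72 hrs at 37 degrees C.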

[4] = OV-KATE Cancer Cell Toxicity qHTS against the NCATS CANVASS Library (AID 1347345)
Summary of the method: (§2)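 Per well, 1000 cells; exposure 72 h with compound at 11 final concentrations; readout CellTiter-Glo luminescence.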

[5] = HPAF-II Cancer Cell Toxicity qHTS against the NCATS CANVASS Library (AID 1347346); also: series mostly up to about 38 µM; nearly all actives have a fitted effect of over 55% in size
Summary of the method: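 1000 HPAF-II cells/well; 4 h pre-incubation; 11-pnt compound titration; 72 h, 37 degrees C/5% CO2; CellTiter-Glo, 15 min RT; luminescence read.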

[6] = UWB1.289 Cancer Cell Toxicity qHTS against the NCATS CANVASS Library (AID 1347347); also: series mostly up to about 38 µM; nearly all actives have a fitted effect of over 60% in size
Summary of the method: as §2

[7] = OV-SAHO Cancer Cell Toxicity qHTS against the NCATS CANVASS Library (AID 1347348); also: series mostly up to about 38 µM; nearly all actives have a fitted effect of over 55% in size
Summary of the method: as §2

[8] = Panc-1005 Cancer Cell Toxicity qHTS against the NCATS CANVASS Library (AID 1347349); also: series mostly up to about 38 µM; nearly all actives have a fitted effect of over 60% in size
Summary of the method: as §2

[9] = SW1088 Cancer Cell Toxicity qHTS against the NCATS CANVASS Library (AID 1347350); also: series mostly up to about 38 µM; nearly all actives have a fitted effect of over 75% in size
Summary of the method: as §2

[10] = U-118MG Cancer Cell Toxicity qHTS against the NCATS CANVASS Library (AID 1347351); conditions: outcome: dose series up to 38.3 µM
Summary of the method: as §2

[11] = COV-362 Cancer Cell Toxicity qHTS against the NCATS CANVASS Library (AID 1347352); also: series mostly up to about 38 µM
Summary of the method: (§3)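 1000 cells/well, 4 h pre-incubation 37 °C/5% CO2; 11-pnt titration; 72 h; CellTiter-Glo 15 min RT, luminescence.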

[12] = A2780 Cisplatin Sensitive Ovarian Cancer Cell Toxicity qHTS against the NCATS CANVASS Library (AID 1347353); also: series mostly up to about 46 µM; nearly all actives have a fitted effect of over 60% in size
Summary of the method: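 750 cells/well, 4 h settle; 11-pt cpd titration; 72 h, 37 °C, 5% CO2; ATPLite 10 min RT; luminescence read.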

[13] = UWB1.289-WTBRCA1 Cancer Cell Toxicity qHTS against the NCATS CANVASS Library (AID 1347354); conditions: outcome: dose series up to 38.3 µM
Summary of the method: as §3

[14] = HEK-293 Cancer Cell Toxicity qHTS against the NCATS CANVASS Library (AID 1347355); also: series mostly up to about 46 µM; nearly all actives have a fitted effect of over 65% in size
Summary of the method: as §3

[15] = HPAF-II 24hr Apoptosis Induction qHTS against the NCATS CANVASS Library (AID 1347356)
Summary of the method: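 500 HPAF-II cells/well; compounds in 11-pnt qHTS; 24 h, 37 C/5% CO2; Caspase-Glo 3/7 added, 15 min RT dark; luminescence read. Doxorubicin control.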

[16] = HEK293 18hr Apoptosis Induction qHTS against the NCATS CANVASS Library (AID 1347357)
Summary of the method: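 Caspase-3/7 luminescence (DEVD substrate, Caspase-Glo) after 18 h compound exposure of HEK293 cells, 500 cells/well; 11-point series; doxorubicin titration as control.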

[17] = HPAF-II 12hr Apoptosis Induction qHTS against the NCATS CANVASS Library (AID 1347358)
Summary of the method: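 Caspase-Glo 3/7 luminescence (DEVD substrate) reports caspase activity in HPAF-II cells after 12 h compound treatment at 37 degrees C. Compounds were tested in an 11-point series. Doxorubicin served as control.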

[18] = HEK293 24hr Apoptosis Induction qHTS against the NCATS CANVASS Library (AID 1347359)
Summary of the method: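 HEK293 cells, 500 per well, exposed to an 11-point compound series for 24 hours at 37 degrees C. Caspase 3/7 activity read by Caspase-Glo luminescence (DEVD substrate) after 15 min at room temperature.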

[19] = HPAF-II 18hr Apoptosis Induction qHTS against the NCATS CANVASS Library (AID 1347360)
Summary of the method: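 Caspase-Glo 3/7 luminescence (DEVD substrate) after 15 min RT; HPAF-II, 500 cells/well, 18 h compound exposure at 37 degrees C, qHTS series; doxorubicin control 0.1nM - 4uM.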

[20] = HEK293 12hr Apoptosis Induction qHTS against the NCATS CANVASS Library (AID 1347361)
Summary of the method: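 500 HEK293 cells/well; cpds pin-transferred, 11-pt conc series; 12 h, 37 degrees C/5% CO2; Caspase-Glo 3/7 added, 15 min RT dark; luminescence.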

Compound: CC(C)CC(c1c(O)c(C=O)c(O)c(C=O)c1O)C1CCC(C)(O)C2CC(C(C)(C)O)CCC12C (centres undefined)
- outcome [1]: inactive
- outcome [2]: inactive
- Potency [3]: inactive

Compound: Cc1ccc2[nH]c(=O)c(C3=NN(C(=O)CCC(=O)O)C(c4ccc(Br)cc4)C3)c(-c3ccccc3)c2c1 (centres undefined)
- outcome [1]: inactive
- outcome [2]: inactive

Compound: C/C=C/C=C/C=C/C(=O)O[C@@H]1[C@@H](OC)C2=C(C(=O)N(C(CCC(=O)O)C(=O)O)C2)[C@@]2(C)CCCC(C)(C)[C@H]12 (some centres undefined)
- outcome [1]: inactive
- outcome [2]: inactive
- Potency [3]: inactive

Compound: COc1cc(/C=C/c2ccccc2)c(C(=O)O)c(O)c1CC=C(C)C
- outcome [1]: inactive
- outcome [2]: inactive

Compound: Cc1ccccc1NC(=O)Nc1ccc(CN2C(=O)N([C@@H](CC(C)C)C(=O)N[C@@H](CC(=O)O)c3ccccc3)C(=O)C2(C)C)cc1
- outcome [1]: inactive
- outcome [2]: inactive
- Potency [3]: inactive

Compound: COc1cc(Nc2ccc([N+](=O)[O-])cc2C(=O)O)cc2ccccc12
- outcome [1]: inactive
- outcome [2]: inactive

Compound: O=C(O)CC1CCC(c2ccc(-c3ccc(Nc4ccc(C(F)(F)F)nc4)cn3)cc2)CC1 (centres undefined)
- outcome [1]: inactive
- outcome [2]: inactive
- Potency [3]: 16.5 µM (active)

Compound: Cc1ccc([C@@H]2CC=C(C(=O)O)[C@H](c3ccc(C(C)(C)C)cc3)N2S(=O)(=O)c2ccc(C)cc2)cc1
- outcome [1]: inactive
- outcome [2]: inactive
- Potency [3]: 18.6 µM (active)

Compound: CC1(C)CC=C(c2cnc3ccccc3c2)c2cc(C(=O)Nc3ccc(C(=O)O)cc3)ccc21
- outcome [1]: inactive
- outcome [2]: inactive
- Potency [3]: inactive

Compound: COc1cccc(OC)c1-c1cc(C(=O)N[C@@H](CC(C)C)C(=O)O)nn1-c1ccnc2cc(Cl)ccc12
- outcome [1]: inactive
- outcome [2]: inactive
- Potency [3]: inactive

Compound: CC(=O)OC12CC(C)C(OC(=O)c3ccccc3)C1/C=C(/C)C(OC(=O)c1ccccc1)CC(=O)C(C)(C)/C=C/C(C)C2=O (centres undefined)
- outcome [1]: inactive
- outcome [2]: inactive
- Potency [3]: 2.76 µM (active)

Compound: CCCCCOc1ccc(-c2cc(-c3ccc(C(=O)N[C@H]4C[C@@H](O)[C@@H](O)NC(=O)C5[C@@H](O)[C@@H](C)CN5C(=O)C([C@H](O)CC(N)=O)NC(=O)C([C@H](O)[C@@H](O)c5ccc(O)c(OS(=O)(=O)O)c5)NC(=O)C5C[C@@H](O)CN5C(=O)C([C@@H](C)O)NC4=O)cc3)no2)cc1 (stereo partly drawn) (X2-[Orn(4R-OH,5R-OH)][ξThr(3R)][ξPro(4R-OH)][ξhTyr(3S-OH,4S-OH,3'-OSO3H)][ξGln(3R-OH)][X3]; lactam 1-C)
- outcome [1]: inactive
- outcome [2]: inactive

Compound: O=C(O)C1(c2ccc(-c3ccc(Cl)c(Cl)c3)c(F)c2)CC1
- outcome [1]: inactive
- outcome [2]: inactive
- Potency [3]: inactive

Compound: O=C(Nc1ccccc1)Nc1ccc(-c2ccc(C(=O)C3CCCC3C(=O)O)cc2)cc1 (centres undefined)
- outcome [1]: inactive
- outcome [2]: inactive
- Potency [3]: inactive

Compound: COc1ccc(C2C(C(=O)O)C(C(=O)O)C2c2ccc(OC)cc2O[C@@H]2O[C@H](CO)[C@@H](O)[C@H](O)[C@H]2O)c(O[C@@H]2O[C@H](CO)[C@@H](O)[C@H](O)[C@H]2O)c1 (some centres undefined)
- Potency [3]: inactive

Compound: CC(C)c1ccc2c(c1)CCC1[C@](C)(C(=O)O)CCC[C@]21C (some centres undefined)
- outcome [4]: inactive
- outcome [5]: inactive
- outcome [6]: inactive
- outcome [7]: inactive
- outcome [8]: inactive
- Potency [9]: inactive
- outcome [10]: inactive
- outcome [11]: inactive
- outcome [12]: inactive
- outcome [13]: inactive
- outcome [14]: inactive
- outcome [15]: inactive
- outcome [16]: inactive
- outcome [17]: inactive
- outcome [18]: inactive
- outcome [19]: inactive
- outcome [20]: inactive

Compound: CC(=O)O[C@H]1C[C@@]2(C)[C@@H](CC[C@H]3[C@@]4(C)C=CC(=O)[C@@H](C)[C@@H]4[C@H](OC(C)=O)C(=O)[C@@]32C)/C1=C(\CCC=C(C)C)C(=O)O
- outcome [4]: inactive
- outcome [6]: inactive
- outcome [7]: inactive
- outcome [8]: inactive
- outcome [10]: inactive
- outcome [11]: inactive
- outcome [13]: inactive
- outcome [15]: inactive
- outcome [16]: inactive
- outcome [17]: inactive
- outcome [18]: inactive
- outcome [19]: inactive
- outcome [20]: inactive
